Here are results for 40 compounds from PubChem BioAssay (Tox21).

SMILES strings stand for the structures. Results filed as inconclusive are left out. A number with no mark means an inactive call. Active and inactive are the calls of the source. Calls follow the shape of the full dose curve.
% is scaled to controls: 0 for no effect and ±100 for the full control effect.

Chain of D(2) dopamine receptor (Homo sapiens) (P14416 whole entry, looked up): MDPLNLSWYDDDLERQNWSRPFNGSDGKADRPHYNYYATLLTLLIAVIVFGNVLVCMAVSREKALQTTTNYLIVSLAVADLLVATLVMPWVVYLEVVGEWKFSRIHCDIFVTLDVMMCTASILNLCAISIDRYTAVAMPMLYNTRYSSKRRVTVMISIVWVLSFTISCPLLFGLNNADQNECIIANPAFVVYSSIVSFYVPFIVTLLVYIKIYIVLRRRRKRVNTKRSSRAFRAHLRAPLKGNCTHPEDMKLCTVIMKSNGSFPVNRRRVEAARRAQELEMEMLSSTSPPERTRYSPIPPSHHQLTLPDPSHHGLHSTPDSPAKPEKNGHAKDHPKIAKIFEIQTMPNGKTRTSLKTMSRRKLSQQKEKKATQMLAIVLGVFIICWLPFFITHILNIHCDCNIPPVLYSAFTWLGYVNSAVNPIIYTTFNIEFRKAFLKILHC

The assay has as its target D(2) dopamine receptor (Homo sapiens) (UniProt P14416). As to the kind of experiment: Dopamine D2 receptor (DRD2) small molecule agonists, cell-based qHTS assay (AID 1963594). Also: nearly all actives have a fitted effect of over 35% in size. Particulars: HEK293-DRD2 cAMP HTRF, agonist mode, 30 min; series mostly up to 92.4 µM; activation: at the top concentration. An excerpt: National Center for Advancing Translational Sciences [NCATS]
Division of Preclinical Innovation [DPI]
U.S. Environmental Protection Agency [EPA]
National Institutes of Environmental Health Sciences [NIEHS]
National Toxicology Program [NTP]
U.S. Food and Drug Administration [FDA]
DRD2 is the D2 subtype of the dopamine receptor, which is coupled to Gi subtype of G protein-coupled receptor. This G protein-coupled receptor inhibits adenylyl cyclase activity. The DRD2-HEK293 cell line stably expressing D2 dopamine receptor can be used for screening agonists and antagonists of interactions between D2 and its ligands. The Hek293-DRD2 cAMP assay is based on HTRF technology. It measures changes of cAMP accumulation in response to Gi coupled GPCR activation or inhibition.
Tox21 Assay Protocol Summary:
DRD2-Hek293 cells were dispensed at 600 cells/3uL/well in 1536-well white plates using a Multidrop Dispenser. After the assay plates were incubated at a 37 C/5% CO2 incubator for 24 h, 1 uL of Ro20-1724 at final concentration of 0.1 mM was transferred to the assay plate by a Flying Reagent Dispenser. Following Ro20-1724 addition, 23 nL of compound dissolved in DMSO, positive controls or DMSO only was added to the assay plates via Wako pintool station. The assay plates were incubated at room temperature for 10 min. Next, 1 uL of NKH477 at 200nM was added into the plates. After the assay plates were incubated at room temperature for an additional 30 min, 2.5 ul/well of cAMP-d2 and 2.5 ul/well of anti-cAMP-cryptate were added respectively into the assay plates using a Flying Reagent Dispenser. The plates were incubated at room temperature for 1 h. The fluorescence intensity in the plates was measured at 340 nm excitation and 665 & 620 nm emission by an Envision plate reader.
Background: Quantitative high-throughput screening tests each substance at several concentrations.
Regarding `CC1Sc2c(C(=O)O)c(=O)c3cc(F)c(N4CCNCC4)cc3n21` (stereo not given), the “activation” value was -11.7% [at 42.5 µM]. As for `CC(=O)NNc1ccccc1`, the “activation” value is -1.87%. As to `O=C(NC(=O)c1c(F)cccc1F)Nc1cc(Cl)c(Oc2ncc(C(F)(F)F)cc2Cl)c(Cl)c1`, the “activation” value is -1.16%. For `CCC(=O)c1ccc(Cl)cc1`, the “activation” value was -6.6%. `COc1ccc(/C(=C/C(=O)N2CCOCC2)c2ccc(Cl)cc2)cc1OC`: the “activation” value was 4.66%. For the compound `COP(=O)(OC)O/C(=C/Cl)c1cc(Cl)c(Cl)cc1Cl`, the “activation” value was -1.29%. For the compound `ClC1=C(Cl)[C@]2(Cl)[C@@H]3[C@H]4C[C@H]([C@@H]5O[C@H]45)[C@@H]3[C@@]1(Cl)C2(Cl)Cl`, the “activation” value is -20.6%. For `O=C1c2ccccc2C(=O)C1C(=O)C(c1ccccc1)c1ccc(Cl)cc1` (stereo not given), the “activation” value was -0.277%. For the compound `CC(Cc1ccccc1)NCc1ccccc1Cl` (stereo not given), the “activation” value was -0.575% [at 42.5 µM]. On the same count and under the same terms, then `Cc1nnc2n1-c1sc(CCc3ccc(CC(C)C)cc3)cc1C(c1ccccc1Cl)=NC2C` (stereo not given), with -11.6% [at 42.5 µM]; and `C=C(C)CN(CC)c1c([N+](=O)[O-])cc(C(F)(F)F)cc1[N+](=O)[O-]`, with -8.69%; and `c1ccc2c(c1)cc1ccc3cccc4ccc2c1c34`, with 6.23%. `CCCC(Cn1cncn1)c1ccc(Cl)cc1Cl` (stereo not given): the “activation” value is -13.1%. In the case of `O=C1C(Cl)C(CCl)CN1c1cccc(C(F)(F)F)c1` (stereo not given), the “activation” value is -0.85%. Consider `ClC1=C(Cl)[C@]2(Cl)[C@H]3[C@H]([C@@H]4C=C[C@H]3C4)[C@@]1(Cl)C2(Cl)Cl`, for which the Potency entry is “inactive”. With `Clc1c(Cl)c(Cl)c(Cl)c(Cl)c1Cl`, the activation is -1.37% [at 8.39 µM]. In the case of `CC(C)[C@]12CC(=O)[C@H](C)[C@H]1C2`, the “activation” value was 0.412%. On the same count and under the same terms, then `IC(I)=C(I)I`, with -13.3%.

In the case of `CCOc1cc(Oc2ccc(C(F)(F)F)cc2Cl)ccc1[N+](=O)[O-]`, the Potency result is “inactive”. On to `O=C(NC(O)C(Cl)(Cl)Cl)NC(O)C(Cl)(Cl)Cl` (stereo not given), for which the “activation” value was 9.35% [at 42.5 µM]. As for `O=C(Nc1ccc2[nH]ccc2c1)c1cc2cc(F)ccc2n1Cc1cccc(F)c1`, the “activation” value is 4.94%. As to `CCOP(=S)(OCC)Oc1cc(C)nc(N(CC)CC)n1`, the “activation” value is -3.87%. The same measure, in the same setting: next, `COc1cccc2c1cc([N+](=O)[O-])c1c(C(=O)O)cc3c(c12)OCO3`: 1.64%; `Cc1ccc(C)c2ccccc12`: -0.57%; `NC(=O)CS(=O)C(c1ccccc1)c1ccccc1` (stereo not given): 5.07% [at 42.5 µM]. On to `O=C(NC(=O)c1cc(F)c(F)cc1Cl)Nc1cc(F)ccc1N1CCC(C(=O)O)CC1`, for which the “activation” value is -1.69% [at 42.5 µM].

Take `CCc1cc2c(s1)-n1c(C)nnc1CN=C2c1ccccc1Cl`: the “activation” value was 0.152% [at 42.5 µM].

As to `CC(C)(C)NCC(O)c1cc(Cl)c(N)c(Cl)c1` (stereo not given), the “activation” value is -2.9% [at 42.5 µM]. Still for that read-out and setting: then `N#Cc1c2ccccc2cc2ccccc12`, with 2%; and `O.O.O.O.O.O.O.O=S(=O)([O-])[O-].[Co+2]`, with 1.98%; and `CCCCOC(=O)c1ccccc1N`, with 0.328%.

With `CC(C)CBr`, the “activation” value is 1.94%. Still for that read-out and setting: next, `O=C(c1ccccc1)C(Cl)Cl`: 0.21%; `CCC(C(N)=O)N1CCCC1=O` (stereo not given): 12.5% [at 42.5 µM]; `CC(N)=S`: 3.31%.

Consider `CCOP(=S)(NC(C)C)Oc1ccccc1C(=O)OC(C)C` (stereo not given), for which the “activation” value was 2.22%. Turning to `CCOC(=O)N(C)C(=O)CSP(=S)(OCC)OCC`, the “activation” value is -3.86%. Still for that read-out and setting: then `ClC(Br)Br`, with -1.88%; and `II`, with -6.15%; and `CNC(=O)O/N=C(/CSC)C(C)(C)C`, with 0.591%.
